PubChem BioAssay (NCI)
Compounds without any hit were thinned out: in the full panel of roughly 83,000, 20% have a hit.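 Single-concentration screen, 48 h exposure, 96-well plates. Endpoint: percent growth. Below 10 = active.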 The source made the active and inactive calls.

How the values were obtained:
Experiment in all cases: NCI-60 one-dose screen, 48 h (100 = growth as untreated, 0 = no growth, -100 = all killed)
Conditions in all cases: 10 µM unless noted
[1] = tested on: HCT-15 colon
[2] = tested on: HT29 colon
[3] = tested on: SNB-75 CNS
[4] = tested on: SNB-19 CNS
[5] = tested on: U251 CNS
[6] = tested on: PC-3 prostate
[7] = tested on: SK-MEL-5 melanoma
[8] = tested on: UACC-62 melanoma
[9] = tested on: LOX IMVI melanoma
[10] = tested on: SK-MEL-28 melanoma
[11] = tested on: EKVX NSCLC
[12] = tested on: SN12C renal
[13] = tested on: UO-31 renal
[14] = tested on: TK-10 renal
[15] = tested on: ACHN renal
[16] = tested on: CAKI-1 renal
[17] = tested on: A498 renal
[18] = tested on: MOLT-4 leukemia
[19] = tested on: SK-MEL-2 melanoma
[20] = tested on: CCRF-CEM leukemia

Measured: growth

Cc1nc(-c2ccccc2)cc2c(O)c(C(=O)NN)[nH]c(=O)c12
inactive: [1] 107% | [2] 114% | [3] 104% | [4] 106% | [5] 106% | [6] 67.3% | [7] 100% | [8] 98.6% | [9] 107% | [10] 111% | [11] 111% | [12] 90.9% | [13] 97.4% | [14] 161% | [15] 109% | [16] 114% | [17] 100% | [18] 102%

Fc1cccc(CNc2c3ccccc3nc3ccccc23)c1F
active: [17] -0.792%
inactive: [1] 39.5% | [2] 29.1% | [3] 78.8% | [4] 58.5% | [5] 65.6% | [6] 57.1% | [7] 83% | [8] 75.7% | [10] 96.9% | [19] 107% | [11] 62.9% | [12] 49% | [13] 40.1% | [14] 89.2% | [15] 30.6% | [16] 45.7% | [20] 62.4% | [18] 28.4%

CCCCC(=O)Nc1ncc(Cc2ccc(Cl)cc2)s1
inactive: [1] 40.3% | [2] 28.6% | [3] 46.5% | [4] 77.2% | [5] 65.6% | [6] 80.9% | [7] 80.3% | [8] 49.6% | [9] 64.8% | [10] 74.2% | [11] 72.2% | [12] 74.6% | [13] 58.2% | [14] 84.8% | [15] 81.8% | [16] 42.3% | [17] 70.6% | [20] 76.4% | [18] 66.2%

CC(C)N1CCN(Cc2ccc3c(NNC(=O)c4ccccc4)nc4cc(F)ccc4n23)CC1
inactive: [1] 31.7% | [2] 31.3% | [3] 54.7% | [4] 29.7% | [5] 17% | [6] 36.9% | [10] 29.5% | [19] 59.6% | [11] 18.1% | [12] 17.3% | [14] 36.2% | [15] 10.8% | [16] 12.5% | [20] 10.8% | [18] 11.7%
active: [7] -8.08% | [8] 7.2% | [13] 8.43% | [17] -15.8%

O=C1Nc2ccccc2[C@]12CC(c1ccccc1)=NN2
inactive: [1] 31.6% | [2] 15.8% | [3] 62.2% | [4] 52.7% | [5] 38.9% | [6] 38.5% | [7] 30.2% | [8] 19.5% | [9] 40.2% | [10] 59.2% | [11] 50.7% | [12] 59.5% | [13] 49.5% | [14] 79.7% | [15] 54.3% | [16] 38.7% | [17] 60% | [18] 43.2%

N#CC1=C(c2ccc(Cl)cc2)Nc2c(c(-c3ccc(Cl)cc3)nn2-c2ccccc2)C12C(=O)Nc1ccc(Cl)cc12 (centres undefined)
inactive: [1] 18.4% | [2] 32.4% | [3] 19% | [4] 24.4% | [5] 25.3% | [6] 21.5% | [7] 78.7% | [8] 54.6% | [10] 79.6% | [19] 74.9% | [11] 38.8% | [12] 56.5% | [13] 23.5% | [15] 34.6% | [16] 35.8% | [17] 51.6% | [20] 35.9% | [18] 35.1%

COc1ccc(/C(C)=C(/c2ccc(OCCCN(C)C)cc2)c2ccc(OC(=O)Cc3ccccc3)cc2)cc1
active: [2] 7.51%
inactive: [1] 54.6% | [3] 79% | [4] 90% | [5] 55.1% | [6] 71.9% | [7] 79.5% | [8] 70.2% | [10] 70.8% | [19] 91% | [11] 65.8% | [12] 82.4% | [13] 53.4% | [14] 95.2% | [15] 87.2% | [16] 92.9% | [17] 83.1% | [20] 65% | [18] 47.5%

CCCC(=O)NC(c1ccc2c(c1)OCO2)c1ccc2cccnc2c1O (centres undefined)
active: [7] -12.4% | [8] -5.34% | [13] -23.2% | [15] 5.12% | [16] 6.21% | [20] 4.72% | [18] 2.22%
inactive: [1] 35% | [2] 25.4% | [3] 17.5% | [4] 29.5% | [5] 14.5% | [6] 33.5% | [10] 34.5% | [19] 46% | [11] 19.1% | [12] 23.9% | [14] 25.8% | [17] 12.9%
